According to PMC7862700, “An all-to-all approach to the identification of sequence-specific readers for epigenetic DNA modifications on cytosine”:

Key:
Experiment in all cases: DAPPL (digital affinity profiling via proximity ligation, sequencing); 10 mM Tris-HCl pH 7.5, 50 mM NaCl, 1 mM DTT, 4% glycerol, room temperature, 30 min; GST-TFs on glutathione beads, 16-mer random dsDNA library, 0.1% formaldehyde crosslink after washing; high values mean tight binding
[1] = biological target: T1, FLI1 (Homo sapiens, UniProt Q01543 1-452); conditions: protein: recombinant; tags: N-terminal GST; dsDNA, one strand shown
T1 sequence: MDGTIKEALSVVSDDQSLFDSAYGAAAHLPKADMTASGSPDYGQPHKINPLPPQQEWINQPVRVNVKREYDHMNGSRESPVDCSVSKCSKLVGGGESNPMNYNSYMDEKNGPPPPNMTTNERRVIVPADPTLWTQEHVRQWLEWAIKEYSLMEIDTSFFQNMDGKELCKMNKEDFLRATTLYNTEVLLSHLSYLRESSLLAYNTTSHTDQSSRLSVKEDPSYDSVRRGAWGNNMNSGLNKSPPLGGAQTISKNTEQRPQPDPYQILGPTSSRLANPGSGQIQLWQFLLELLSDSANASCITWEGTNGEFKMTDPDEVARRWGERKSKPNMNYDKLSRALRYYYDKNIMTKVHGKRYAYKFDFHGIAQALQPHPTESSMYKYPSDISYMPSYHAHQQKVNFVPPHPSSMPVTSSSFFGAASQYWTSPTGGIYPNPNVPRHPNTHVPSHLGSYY
Procedure, shortened: (§1)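 The binding signal reported is, for every hexamer, its read frequency for a factor over its read frequency for the tag-only sample. Reads came from pools of yeast-expressed, GST-fused human transcription factors on glutathione beads, barcoded with DNA and mixed with that sample, which were incubated with 200 nmole of a random double-stranded 16-mer DNA library in Tris/NaCl/DTT/glycerol buffer at room temperature for 30 min. After washing, the pools were crosslinked with 0.1% formaldehyde, proximity-ligated with BsaI/T4 ligase for 1 h at 37 °C, PCR-amplified and sequenced on an Illumina NextSeq500.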

[2] = biological target: T2, ELK1 (Homo sapiens, UniProt P19419 1-428); conditions: protein: recombinant; tags: N-terminal GST; dsDNA, one strand shown
T2 sequence: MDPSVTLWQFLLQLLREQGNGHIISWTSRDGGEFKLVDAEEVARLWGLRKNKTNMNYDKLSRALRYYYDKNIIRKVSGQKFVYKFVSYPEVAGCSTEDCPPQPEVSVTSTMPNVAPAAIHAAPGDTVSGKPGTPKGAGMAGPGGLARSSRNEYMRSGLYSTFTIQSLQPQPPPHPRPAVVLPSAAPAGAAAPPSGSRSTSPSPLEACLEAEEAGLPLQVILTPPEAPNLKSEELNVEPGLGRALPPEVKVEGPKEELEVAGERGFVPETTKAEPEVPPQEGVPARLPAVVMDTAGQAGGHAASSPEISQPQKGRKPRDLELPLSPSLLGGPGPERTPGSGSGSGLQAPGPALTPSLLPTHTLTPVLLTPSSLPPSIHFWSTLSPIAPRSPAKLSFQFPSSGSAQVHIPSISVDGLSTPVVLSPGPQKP
Procedure, shortened: as §1

[3] = biological target: T3, GABPA (Homo sapiens, UniProt Q06546 1-454); conditions: protein: recombinant; tags: N-terminal GST; dsDNA, one strand shown
T3 sequence: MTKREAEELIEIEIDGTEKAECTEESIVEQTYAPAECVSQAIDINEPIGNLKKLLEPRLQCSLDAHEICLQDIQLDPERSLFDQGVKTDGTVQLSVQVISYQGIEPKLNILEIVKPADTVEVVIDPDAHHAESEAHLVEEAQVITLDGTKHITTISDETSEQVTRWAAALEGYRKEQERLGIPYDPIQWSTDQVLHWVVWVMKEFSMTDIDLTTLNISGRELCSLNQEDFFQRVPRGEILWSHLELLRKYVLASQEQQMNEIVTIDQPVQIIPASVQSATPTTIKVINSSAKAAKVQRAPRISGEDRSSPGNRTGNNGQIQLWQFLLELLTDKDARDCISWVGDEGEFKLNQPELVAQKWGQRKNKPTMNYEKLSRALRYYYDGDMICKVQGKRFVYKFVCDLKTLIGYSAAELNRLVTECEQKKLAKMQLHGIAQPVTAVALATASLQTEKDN
Procedure, shortened: as §1

[4] = biological target: T4, ERG (Homo sapiens, UniProt P11308 1-479); conditions: protein: recombinant; tags: N-terminal GST; dsDNA, one strand shown
T4 sequence: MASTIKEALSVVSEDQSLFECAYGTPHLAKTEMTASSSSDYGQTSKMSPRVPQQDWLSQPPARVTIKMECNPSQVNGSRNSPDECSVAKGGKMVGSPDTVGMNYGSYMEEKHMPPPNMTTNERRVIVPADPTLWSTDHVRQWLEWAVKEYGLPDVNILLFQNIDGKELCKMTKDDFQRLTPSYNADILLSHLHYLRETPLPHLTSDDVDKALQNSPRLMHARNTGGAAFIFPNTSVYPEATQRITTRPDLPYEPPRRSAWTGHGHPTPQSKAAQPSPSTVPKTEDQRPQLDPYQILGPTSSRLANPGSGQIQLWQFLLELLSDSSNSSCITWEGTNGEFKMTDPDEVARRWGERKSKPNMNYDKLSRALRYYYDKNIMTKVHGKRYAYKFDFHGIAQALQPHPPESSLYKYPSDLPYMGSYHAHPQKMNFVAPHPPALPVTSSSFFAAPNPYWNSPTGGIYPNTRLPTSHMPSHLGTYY
Procedure, shortened: as §1

[5] = biological target: ELF1 (Homo sapiens, UniProt P32519 1-619); conditions: protein: recombinant; tags: N-terminal GST; dsDNA, one strand shown
Procedure, shortened: as §1

[6] = biological target: T5, EHF (Homo sapiens, UniProt Q9NZC4 1-300); conditions: protein: recombinant; tags: N-terminal GST; dsDNA, one strand shown
T5 sequence: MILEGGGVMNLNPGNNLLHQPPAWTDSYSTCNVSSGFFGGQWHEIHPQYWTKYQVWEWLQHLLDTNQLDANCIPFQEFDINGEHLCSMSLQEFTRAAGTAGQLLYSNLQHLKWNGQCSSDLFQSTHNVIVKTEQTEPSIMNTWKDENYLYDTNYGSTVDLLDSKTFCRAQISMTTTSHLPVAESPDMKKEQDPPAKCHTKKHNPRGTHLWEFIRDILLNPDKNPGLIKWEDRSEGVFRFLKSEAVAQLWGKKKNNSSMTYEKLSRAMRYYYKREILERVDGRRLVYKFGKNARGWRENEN
Procedure, shortened: as §1

[7] = biological target: SPIB (Homo sapiens, UniProt Q01892 1-262); conditions: protein: recombinant; tags: N-terminal GST; dsDNA, one strand shown
Procedure, shortened: as §1

[8] = biological target: T6, FEV (Homo sapiens, UniProt Q99581 1-238); conditions: protein: recombinant; tags: N-terminal GST; dsDNA, one strand shown
T6 sequence: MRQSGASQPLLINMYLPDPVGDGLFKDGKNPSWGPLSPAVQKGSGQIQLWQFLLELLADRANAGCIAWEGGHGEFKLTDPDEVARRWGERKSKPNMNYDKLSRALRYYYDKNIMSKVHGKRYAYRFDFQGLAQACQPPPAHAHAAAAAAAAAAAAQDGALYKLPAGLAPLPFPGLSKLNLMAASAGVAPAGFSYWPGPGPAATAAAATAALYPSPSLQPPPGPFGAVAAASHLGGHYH
Procedure, shortened: as §1

[9] = biological target: ETV5 (Homo sapiens, UniProt P41161 1-510); conditions: protein: recombinant; tags: N-terminal GST; dsDNA, one strand shown
Procedure, shortened: as §1

[10] = biological target: HSF1 (Homo sapiens, UniProt Q00613 1-529); conditions: protein: recombinant; tags: N-terminal GST; chain copies: 3; dsDNA, one strand shown
Procedure, shortened: as §1

[11] = biological target: T7, SPIC (Homo sapiens, UniProt Q8N5J4 1-248); conditions: protein: recombinant; tags: N-terminal GST; dsDNA, one strand shown
T7 sequence: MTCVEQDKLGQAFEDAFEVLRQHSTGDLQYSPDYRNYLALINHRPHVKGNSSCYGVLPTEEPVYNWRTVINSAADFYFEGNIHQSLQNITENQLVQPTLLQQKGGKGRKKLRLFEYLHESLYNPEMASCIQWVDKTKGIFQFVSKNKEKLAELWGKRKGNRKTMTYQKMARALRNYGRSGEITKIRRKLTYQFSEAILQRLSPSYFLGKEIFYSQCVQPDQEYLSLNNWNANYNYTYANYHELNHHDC
Procedure, shortened: as §1

[12] = biological target: ELF4 (Homo sapiens, UniProt Q99607 1-663); conditions: protein: recombinant; tags: N-terminal GST; dsDNA, one strand shown
Procedure, shortened: as §1

[13] = biological target: T8, ELK4 (Homo sapiens, UniProt P28324-2 1-405); conditions: protein: recombinant; tags: N-terminal GST; dsDNA, one strand shown
T8 sequence: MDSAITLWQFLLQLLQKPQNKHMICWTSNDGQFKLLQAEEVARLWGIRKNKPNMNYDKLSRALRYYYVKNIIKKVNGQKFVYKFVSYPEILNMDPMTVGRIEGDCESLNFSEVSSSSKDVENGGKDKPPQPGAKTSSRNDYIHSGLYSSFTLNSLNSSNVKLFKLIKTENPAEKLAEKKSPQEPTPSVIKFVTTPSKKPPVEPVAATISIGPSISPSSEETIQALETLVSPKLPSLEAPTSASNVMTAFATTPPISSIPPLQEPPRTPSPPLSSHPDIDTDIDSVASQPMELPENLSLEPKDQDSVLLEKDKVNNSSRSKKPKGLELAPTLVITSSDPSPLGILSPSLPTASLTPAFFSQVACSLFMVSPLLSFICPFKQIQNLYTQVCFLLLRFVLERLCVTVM
Procedure, shortened: as §1

[14] = biological target: T9, ETV2 (Homo sapiens, UniProt O00321 1-342); conditions: protein: recombinant; tags: N-terminal GST; dsDNA, one strand shown
T9 sequence: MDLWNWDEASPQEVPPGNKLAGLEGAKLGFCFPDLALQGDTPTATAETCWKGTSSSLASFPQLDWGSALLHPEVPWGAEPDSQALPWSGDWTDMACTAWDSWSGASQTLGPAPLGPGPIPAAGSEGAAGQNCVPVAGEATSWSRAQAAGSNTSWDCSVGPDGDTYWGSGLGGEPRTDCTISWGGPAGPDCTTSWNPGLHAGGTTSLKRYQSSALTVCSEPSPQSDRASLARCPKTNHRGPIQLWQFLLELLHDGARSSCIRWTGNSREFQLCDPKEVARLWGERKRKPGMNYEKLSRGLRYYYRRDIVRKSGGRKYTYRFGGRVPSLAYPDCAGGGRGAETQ
Procedure, shortened: as §1

[15] = biological target: T10, ELF3 (Homo sapiens, UniProt P78545 1-371); conditions: protein: recombinant; tags: N-terminal GST; dsDNA, one strand shown
T10 sequence: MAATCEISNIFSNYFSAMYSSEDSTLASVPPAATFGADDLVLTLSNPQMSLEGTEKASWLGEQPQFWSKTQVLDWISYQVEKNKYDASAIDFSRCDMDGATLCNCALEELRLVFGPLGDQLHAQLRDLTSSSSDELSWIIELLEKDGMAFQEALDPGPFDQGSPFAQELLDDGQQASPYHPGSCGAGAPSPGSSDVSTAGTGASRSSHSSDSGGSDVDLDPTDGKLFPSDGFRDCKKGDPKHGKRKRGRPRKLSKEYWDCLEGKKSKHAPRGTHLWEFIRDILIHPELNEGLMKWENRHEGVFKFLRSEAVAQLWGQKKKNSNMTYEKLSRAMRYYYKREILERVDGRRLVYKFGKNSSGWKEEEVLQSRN
Procedure, shortened: as §1

[16] = biological target: CRX (Homo sapiens, UniProt O43186 1-299); conditions: protein: recombinant; tags: N-terminal GST; dsDNA, one strand shown
Procedure, shortened: as §1

[17] = biological target: ETV1 (Homo sapiens, UniProt P50549 1-477); conditions: protein: recombinant; tags: N-terminal GST; dsDNA, one strand shown
Procedure, shortened: as §1

[18] = biological target: SPI1 (Homo sapiens, UniProt P17947 1-270); conditions: protein: recombinant; tags: N-terminal GST; dsDNA, one strand shown
Procedure, shortened: as §1

ETV5, sequence (P41161 whole entry): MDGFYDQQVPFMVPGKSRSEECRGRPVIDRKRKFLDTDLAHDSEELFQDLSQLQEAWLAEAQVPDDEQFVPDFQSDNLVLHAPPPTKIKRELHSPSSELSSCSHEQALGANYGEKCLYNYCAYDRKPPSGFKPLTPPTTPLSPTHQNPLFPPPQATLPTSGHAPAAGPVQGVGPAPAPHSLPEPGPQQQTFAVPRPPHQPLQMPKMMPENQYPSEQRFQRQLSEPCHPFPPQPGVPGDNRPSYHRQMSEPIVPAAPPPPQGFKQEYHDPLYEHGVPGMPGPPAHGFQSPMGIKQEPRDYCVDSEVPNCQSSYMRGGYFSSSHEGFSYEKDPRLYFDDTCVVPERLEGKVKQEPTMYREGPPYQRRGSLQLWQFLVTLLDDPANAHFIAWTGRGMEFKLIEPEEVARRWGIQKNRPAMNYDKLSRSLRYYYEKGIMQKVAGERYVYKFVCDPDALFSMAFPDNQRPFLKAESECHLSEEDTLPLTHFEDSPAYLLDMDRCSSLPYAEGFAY
ELF1, sequence (P32519 whole entry): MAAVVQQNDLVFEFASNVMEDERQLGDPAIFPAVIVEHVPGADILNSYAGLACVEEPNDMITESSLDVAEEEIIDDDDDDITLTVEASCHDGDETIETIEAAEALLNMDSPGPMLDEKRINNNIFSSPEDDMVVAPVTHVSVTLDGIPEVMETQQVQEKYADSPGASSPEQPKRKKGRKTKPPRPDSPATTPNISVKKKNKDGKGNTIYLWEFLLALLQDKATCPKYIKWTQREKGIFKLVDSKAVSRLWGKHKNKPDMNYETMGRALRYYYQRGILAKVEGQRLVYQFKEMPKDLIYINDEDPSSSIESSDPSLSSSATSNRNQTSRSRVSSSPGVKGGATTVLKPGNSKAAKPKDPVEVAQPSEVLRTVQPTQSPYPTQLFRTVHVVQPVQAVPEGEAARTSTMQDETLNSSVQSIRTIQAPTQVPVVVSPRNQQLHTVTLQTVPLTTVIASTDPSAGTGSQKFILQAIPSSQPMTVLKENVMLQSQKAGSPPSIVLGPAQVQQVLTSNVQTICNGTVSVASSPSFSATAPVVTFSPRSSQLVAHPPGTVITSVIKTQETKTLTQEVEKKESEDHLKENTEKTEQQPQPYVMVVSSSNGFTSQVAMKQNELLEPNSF
CRX, sequence (O43186 whole entry): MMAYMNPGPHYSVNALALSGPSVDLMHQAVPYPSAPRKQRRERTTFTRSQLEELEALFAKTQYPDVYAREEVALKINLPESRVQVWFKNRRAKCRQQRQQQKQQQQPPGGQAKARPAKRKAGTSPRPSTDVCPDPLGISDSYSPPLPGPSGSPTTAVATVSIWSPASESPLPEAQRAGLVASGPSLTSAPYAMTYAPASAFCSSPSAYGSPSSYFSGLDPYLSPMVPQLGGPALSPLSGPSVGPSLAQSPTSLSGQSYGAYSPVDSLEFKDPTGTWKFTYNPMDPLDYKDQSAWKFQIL
ELF4, sequence (Q99607 whole entry): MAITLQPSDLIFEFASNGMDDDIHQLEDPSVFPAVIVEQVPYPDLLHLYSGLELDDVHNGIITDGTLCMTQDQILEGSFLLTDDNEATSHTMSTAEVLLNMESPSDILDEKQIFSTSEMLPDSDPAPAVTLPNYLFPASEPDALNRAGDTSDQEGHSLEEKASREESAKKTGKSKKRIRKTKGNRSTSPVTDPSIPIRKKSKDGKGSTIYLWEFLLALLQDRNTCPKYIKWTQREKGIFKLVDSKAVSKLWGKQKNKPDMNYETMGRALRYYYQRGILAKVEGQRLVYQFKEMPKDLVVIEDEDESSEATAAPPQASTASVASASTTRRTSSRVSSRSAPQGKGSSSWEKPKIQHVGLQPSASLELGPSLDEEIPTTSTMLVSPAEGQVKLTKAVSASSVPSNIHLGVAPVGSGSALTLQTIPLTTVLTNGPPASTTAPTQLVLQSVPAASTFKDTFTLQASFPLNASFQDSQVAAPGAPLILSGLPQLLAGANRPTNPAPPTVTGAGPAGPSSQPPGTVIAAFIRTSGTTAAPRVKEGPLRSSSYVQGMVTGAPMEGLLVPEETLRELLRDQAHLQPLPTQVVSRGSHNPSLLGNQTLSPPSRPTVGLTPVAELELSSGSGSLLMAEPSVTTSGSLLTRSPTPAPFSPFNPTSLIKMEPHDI
ETV1, sequence (P50549 whole entry): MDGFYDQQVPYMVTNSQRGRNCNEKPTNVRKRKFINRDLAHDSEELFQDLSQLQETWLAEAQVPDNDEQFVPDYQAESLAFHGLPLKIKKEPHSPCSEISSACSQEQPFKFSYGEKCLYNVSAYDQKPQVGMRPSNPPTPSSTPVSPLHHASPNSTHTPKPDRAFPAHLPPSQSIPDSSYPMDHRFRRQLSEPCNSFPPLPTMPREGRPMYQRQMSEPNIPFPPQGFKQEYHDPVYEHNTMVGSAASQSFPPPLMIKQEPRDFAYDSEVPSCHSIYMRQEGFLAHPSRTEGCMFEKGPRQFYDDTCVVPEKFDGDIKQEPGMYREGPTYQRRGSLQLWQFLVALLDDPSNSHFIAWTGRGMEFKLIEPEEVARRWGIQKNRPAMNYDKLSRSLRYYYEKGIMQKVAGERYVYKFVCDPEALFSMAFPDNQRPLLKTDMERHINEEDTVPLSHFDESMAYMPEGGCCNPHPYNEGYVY
HSF1, sequence (Q00613 whole entry): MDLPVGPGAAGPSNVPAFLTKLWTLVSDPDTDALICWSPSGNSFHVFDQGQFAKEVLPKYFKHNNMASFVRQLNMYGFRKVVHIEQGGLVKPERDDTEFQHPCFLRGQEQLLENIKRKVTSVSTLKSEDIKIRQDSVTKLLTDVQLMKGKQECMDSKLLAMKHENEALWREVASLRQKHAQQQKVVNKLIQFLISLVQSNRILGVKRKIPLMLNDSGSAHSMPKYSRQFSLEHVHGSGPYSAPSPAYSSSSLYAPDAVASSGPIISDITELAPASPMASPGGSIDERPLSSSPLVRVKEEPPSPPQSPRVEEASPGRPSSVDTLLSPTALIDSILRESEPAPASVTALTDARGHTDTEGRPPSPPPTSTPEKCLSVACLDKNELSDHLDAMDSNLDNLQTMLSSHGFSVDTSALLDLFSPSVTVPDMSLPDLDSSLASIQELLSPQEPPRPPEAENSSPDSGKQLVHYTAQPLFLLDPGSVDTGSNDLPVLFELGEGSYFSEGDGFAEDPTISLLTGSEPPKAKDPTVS
SPIB, sequence (Q01892 whole entry): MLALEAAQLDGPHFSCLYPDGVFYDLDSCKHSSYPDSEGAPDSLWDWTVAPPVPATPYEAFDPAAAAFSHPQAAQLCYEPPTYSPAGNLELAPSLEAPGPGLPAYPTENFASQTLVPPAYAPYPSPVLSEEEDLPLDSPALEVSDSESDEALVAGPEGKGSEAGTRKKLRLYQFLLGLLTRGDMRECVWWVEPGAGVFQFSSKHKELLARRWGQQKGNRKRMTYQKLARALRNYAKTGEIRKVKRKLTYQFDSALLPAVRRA

| Sequence | binding signal [1] | binding signal [2] | binding signal [3] | binding signal [4] | binding signal [5] | binding signal [6] | binding signal [7] | binding signal [8] | binding signal [9] | binding signal [10] | binding signal [11] | binding signal [12] | binding signal [13] | binding signal [14] | binding signal [15] | binding signal [16] | binding signal [17] | binding signal [18] |
| --- | --- | --- | --- | --- | --- | --- | --- | --- | --- | --- | --- | --- | --- | --- | --- | --- | --- | --- |
| ACCCGA | 1.05 fold enrichment (6-mer frequency, TF over GST control) | 1.02 fold enrichment (6-mer frequency, TF over GST control) | 1.03 fold enrichment (6-mer frequency, TF over GST control) | 1.05 fold enrichment (6-mer frequency, TF over GST control) | 1.03 fold enrichment (6-mer frequency, TF over GST control) | 1.18 fold enrichment (6-mer frequency, TF over GST control) | 1.14 fold enrichment (6-mer frequency, TF over GST control) | 1.1 fold enrichment (6-mer frequency, TF over GST control) | 1.08 fold enrichment (6-mer frequency, TF over GST control) | 1.21 fold enrichment (6-mer frequency, TF over GST control) | 1.08 fold enrichment (6-mer frequency, TF over GST control) | 1.03 fold enrichment (6-mer frequency, TF over GST control) | 1.04 fold enrichment (6-mer frequency, TF over GST control) | 1.17 fold enrichment (6-mer frequency, TF over GST control) | 1.11 fold enrichment (6-mer frequency, TF over GST control) | 1.1 fold enrichment (6-mer frequency, TF over GST control) | 1.1 fold enrichment (6-mer frequency, TF over GST control) | – |
| ATTAAG | 1.04 fold enrichment (6-mer frequency, TF over GST control) | 1.07 fold enrichment (6-mer frequency, TF over GST control) | 1.09 fold enrichment (6-mer frequency, TF over GST control) | 1.01 fold enrichment (6-mer frequency, TF over GST control) | 1.08 fold enrichment (6-mer frequency, TF over GST control) | 1.04 fold enrichment (6-mer frequency, TF over GST control) | 1.06 fold enrichment (6-mer frequency, TF over GST control) | 1.02 fold enrichment (6-mer frequency, TF over GST control) | 1.01 fold enrichment (6-mer frequency, TF over GST control) | 2 fold enrichment (6-mer frequency, TF over GST control) | 1.04 fold enrichment (6-mer frequency, TF over GST control) | 1.06 fold enrichment (6-mer frequency, TF over GST control) | 1.04 fold enrichment (6-mer frequency, TF over GST control) | 1.03 fold enrichment (6-mer frequency, TF over GST control) | 1.14 fold enrichment (6-mer frequency, TF over GST control) | 3.35 fold enrichment (6-mer frequency, TF over GST control) | 1.03 fold enrichment (6-mer frequency, TF over GST control) | 1.03 fold enrichment (6-mer frequency, TF over GST control) |
